Reference: PubChem BioAssay (NCATS)
Inconclusive results are not listed. The source made the active and inactive calls. Calls follow the shape of the dose curve; as a rule, active = well fitted inhibition curve with a large enough effect; inconclusive = small, poorly fitted or top-dose-only effect; inactive = flat fitted curve, though single readings scatter.

Columns and labels:
[1] = tested on: CRL-7250; assay: Cytotoxic Profiling of Annotated Libraries Using Quantitative High-Throughput Screening (AID 1296008); settings: Five cell lines viability, CellTiter-Glo ATP luminescence, 48-72 h; max response: hits give low values; also: potency is read from the fitted curve at half-maximal effect; as to max response: % is scaled to controls: 0 for no effect and ±100 for the full control effect
Outline: (§1)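 Compounds were pin-transferred onto cells and incubated 48 or 72 hr at 37 degree Celsius, 95% humidity. CellTiter-Glo was added, plates sat 10 min at room temperature, then ATP-coupled luminescence was imaged as the viability read-out.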

[2] = tested on: HaCat; assay: as above; settings: Five cell lines viability, CellTiter-Glo ATP luminescence, 48-72 h; max response: hits give low values
Outline: as §1

[3] = tested on: NIH3T3; assay: as above; settings: Five cell lines viability, CellTiter-Glo ATP luminescence, 48-72 h; max response: hits give low values
Outline: as §1

[4] = tested on: HACAT; assay: qHTS assay to identify novel small-molecules to repurpose for Merkel cell carcinoma treatment (AID 1296009); settings: MCC and control cell lines, CellTiter-Glo viability, 72 h; at 44.8 µM (top of the series) unless noted
Outline: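 Viability readout: ATP luminescence (CellTiter-Glo) after 72 hr drug exposure at 37 degree celsius. Dose-response format was 8 points for NPC and 11 points for MIPE; data normalized to in-plate controls.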
Also: nearly all actives have a fitted effect of over 60% in size.

COc1ccc(NC(=O)c2ccc(-c3ccc(-c4nnc(C)o4)cc3C)cc2)cc1N1CCN(C)CC1
inactive: max response [1] 2.13% | outcome [2] inactive; activator | max response [3] -14.5% | outcome [4] inactive; activator

CNc1nc(NCc2ccc(NS(C)(=O)=O)cc2Cl)cc(-c2ccccn2)n1
inactive: outcome [2] | max response [3] -15.9% | outcome [4]
active: Potency [1] 20.6 µM

CCOc1cc(C(C)(C)C)ccc1C1=NC(C)(c2ccc(Cl)cc2)C(C)(c2ccc(Cl)cc2)N1C(=O)N1CCN(CCCS(C)(=O)=O)CC1 (stereo not drawn)
active: Potency [1] 5.17 µM | Potency [2] 20.6 µM | Potency [3] 9.2 µM

CC(C)(O)C1CC(=O)C2(C)C(CCC3(C)C(c4ccoc4)OC(=O)C4OC432)C12CCC(=O)OC2 (stereo not drawn)
inactive: max response [1] -9.62% | outcome [2] | outcome [3] | outcome [4] inactive [at 17.4 µM]

N#Cc1ccc(N2N=C3c4ccc(C(=O)O)cc4CC[C@@H]3[C@@H]2C2CCCC2)cc1Cl
inactive: max response [1] 1.36% | outcome [2] | max response [3] -3.29% | outcome [4]

COc1cc2nc(N3CCN(C(=O)COc4c(OC)cccc4C(C)C)CC3)nc(N)c2cc1OC
inactive: max response [1] 1.78% | outcome [2] | outcome [3] | outcome [4]

COc1cc(CN(CCN)C(=O)c2cccs2)ccc1OCc1ccccc1
inactive: max response [1] 4.59% | max response [2] -3.01% | max response [3] -11.2%

C/C=C/CCC1Cc2cc(O)c(CCCC)c(O)c2C(=O)O1 (stereo not drawn)
inactive: outcome [1] | outcome [2] | max response [3] 2.45% | outcome [4]

C[C@@H](Nc1ncnc2[nH]c(-c3ccc(O)cc3)cc12)c1ccccc1
active: Potency [2] 0.82 µM | Potency [3] 14.6 µM
inactive: max response [1] -9.15%

O=C(Nc1nc2ccc([N+](=O)[O-])cc2s1)C1CCCCC1
inactive: max response [1] -7.28% | outcome [2] | max response [3] -1.61% | outcome [4]

CC1(C)CC[C@]2(C(=O)O)CC[C@]3(C)C(=CCC4[C@@]5(C)C[C@@H](O)[C@H](O)C(CO)(CO)C5CC[C@]43C)C2[C@@H]1O (stereo partly drawn)
active: Potency [1] 7.96 µM
inactive: max response [2] -58.7% | max response [3] -1.94%

Cc1nc(Nc2ccc(F)cc2)nc(N2CCc3ccccc3C2C)c1C (stereo not drawn)
inactive: max response [1] -9.52% | outcome [2] | max response [3] -20.5% | outcome [4]

O=S(=O)(c1ccccc1)N(CC(F)(F)F)c1ccc(C(O)(C(F)(F)F)C(F)(F)F)cc1
inactive: outcome [1] | outcome [2] | max response [3] 0.0289% | outcome [4]

Cc1c(OCc2cccc(-c3ccc(C(=O)O)cc3)c2)cc2c(c1C)C(=O)C(C1CCCC1)C2 (stereo not drawn)
inactive: max response [1] 3.68% | max response [2] -12% | max response [3] -4.46%

C=C1C(=O)O[C@@H]2/C=C(/C)[C@@H](OC(C)=O)C/C=C(\C)C[C@@H](OC(=O)/C(=C/CO)CO)[C@@H]12
inactive: max response [1] 3.05% | max response [2] -3.88% | max response [3] 0.581%

Cc1noc(C)c1-c1cc(O)cc(C(O)c2ccccc2)c1 (stereo not drawn)
active: Potency [1] 7.31 µM | Potency [3] 10.3 µM
inactive: max response [2] -28.1%

O=C(NCCCCN1CCN(c2cccc(Cl)c2Cl)CC1)c1cc2ccccc2s1
inactive: max response [1] -20.7% | outcome [2] | max response [3] -29.5% | outcome [4]

CN(C)C(CCOc1cccc2ccccc12)c1ccccc1 (stereo not drawn)
inactive: max response [1] -16.3% | outcome [2] | outcome [3] | outcome [4]

Cc1onc(-c2ccccc2)c1C(=O)N1CCN(c2ccc([N+](=O)[O-])cc2Cl)CC1
inactive: max response [1] -3.78% | outcome [2] | max response [3] 4.81% | outcome [4]

COc1cc(C(=O)O)ccc1NC(=O)C1NC(CC(C)(C)C)C(C#N)(c2ccc(Cl)cc2F)C1c1cccc(Cl)c1F (stereo not drawn)
inactive: max response [1] -18.8% | outcome [2] | max response [3] -5.77% | outcome [4]

O=C(Nc1ccc(Cl)cc1)Nc1cccc(-c2cccc(N3CCCC3)n2)c1
inactive: max response [1] -4.95% | outcome [2] | max response [3] 1.43% | outcome [4]

CCN(CC)C(=O)C(c1ccccc1)N1CCN(c2ccc(NC(=O)c3ccccc3-c3cccnc3)cc2F)CC1 (stereo not drawn)
inactive: max response [1] -1.45% | outcome [2] | outcome [3] | outcome [4]

C/C(=C/CO)CCC1C(C)CCC2C(C)(C)CCCC12C (stereo not drawn)
inactive: max response [1] -3.35% | max response [2] -18.8% | max response [3] 1.98%

CN(C)C(=O)C(=O)c1cn(C)c2cc(Cl)c(C(=O)N3CCC(Cc4ccc(F)cc4)CC3)cc12
inactive: max response [1] -5.29% | outcome [2] | max response [3] 1.98% | outcome [4]
